Laboratory results taken from PubChem BioAssay AID1928 (Vanderbilt High Throughput Screening Facility, 2009).

biological target: Muscarinic acetylcholine receptor M5 (Homo sapiens) (UniProt P08912); test: ACh potency shift at human M5 – cell-based, analogs, calcium, selectivity assay for M4 PAM project, SAR follow-up (AID 1928); conditions: hM5-expressing cells, ACh CRC fold-shift; series mostly up to 1 µM; ACh response, % max: at the top concentration
Sequence (P08912 whole entry, looked up): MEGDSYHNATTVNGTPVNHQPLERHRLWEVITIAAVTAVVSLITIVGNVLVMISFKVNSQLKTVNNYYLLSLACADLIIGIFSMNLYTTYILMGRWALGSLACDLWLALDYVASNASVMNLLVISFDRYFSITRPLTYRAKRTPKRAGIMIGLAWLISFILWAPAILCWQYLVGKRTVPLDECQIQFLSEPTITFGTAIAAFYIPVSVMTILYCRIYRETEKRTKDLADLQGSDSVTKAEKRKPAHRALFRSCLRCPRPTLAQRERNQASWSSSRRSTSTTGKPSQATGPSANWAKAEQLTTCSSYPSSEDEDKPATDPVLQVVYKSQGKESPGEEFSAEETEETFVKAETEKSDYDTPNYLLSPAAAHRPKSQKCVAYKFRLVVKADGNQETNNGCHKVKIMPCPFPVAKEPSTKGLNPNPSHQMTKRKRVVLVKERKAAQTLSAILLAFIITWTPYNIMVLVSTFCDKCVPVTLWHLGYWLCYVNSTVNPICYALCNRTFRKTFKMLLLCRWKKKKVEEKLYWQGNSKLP

ACh response, % max, inactive:
Cc1cc(OCCN2CCOCC2)nc2sc(C(=O)NC(C)(C)C)c(N)c12 93.7
COc1ccc(CNC(=O)c2sc3nc(OCc4ccncc4)cc(C)c3c2N)cc1 96.3
Cc1cc(OCc2ccncc2)nc2sc(C(=O)NCc3cc(F)ccc3F)c(N)c12 92.8
Cc1cc(OCc2ccncc2)nc2sc(C(=O)NCc3cccc(F)c3F)c(N)c12 92.3
